# Most compounds without a hit are left out; they make up all but 1.2% or so of the library.
# KCNH2 WT inh – KCNH2 (human, wildtype) channel inhibition | Q12809 | activity change, % at 1.84 µM | AID 720551 | U2OS, BacMam KCNH2, thallium flux FluxOr; hits give low values | 340,000 tested, 0.37% active;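 active means maximum activity change below -70%; inconclusive means maximum activity change between -70% and -50%; inactive means maximum activity change above -50%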; further: on the % scale 0 is the no-effect control and ±100 the full control effect
# Target sequence (Q12809 whole entry, looked up): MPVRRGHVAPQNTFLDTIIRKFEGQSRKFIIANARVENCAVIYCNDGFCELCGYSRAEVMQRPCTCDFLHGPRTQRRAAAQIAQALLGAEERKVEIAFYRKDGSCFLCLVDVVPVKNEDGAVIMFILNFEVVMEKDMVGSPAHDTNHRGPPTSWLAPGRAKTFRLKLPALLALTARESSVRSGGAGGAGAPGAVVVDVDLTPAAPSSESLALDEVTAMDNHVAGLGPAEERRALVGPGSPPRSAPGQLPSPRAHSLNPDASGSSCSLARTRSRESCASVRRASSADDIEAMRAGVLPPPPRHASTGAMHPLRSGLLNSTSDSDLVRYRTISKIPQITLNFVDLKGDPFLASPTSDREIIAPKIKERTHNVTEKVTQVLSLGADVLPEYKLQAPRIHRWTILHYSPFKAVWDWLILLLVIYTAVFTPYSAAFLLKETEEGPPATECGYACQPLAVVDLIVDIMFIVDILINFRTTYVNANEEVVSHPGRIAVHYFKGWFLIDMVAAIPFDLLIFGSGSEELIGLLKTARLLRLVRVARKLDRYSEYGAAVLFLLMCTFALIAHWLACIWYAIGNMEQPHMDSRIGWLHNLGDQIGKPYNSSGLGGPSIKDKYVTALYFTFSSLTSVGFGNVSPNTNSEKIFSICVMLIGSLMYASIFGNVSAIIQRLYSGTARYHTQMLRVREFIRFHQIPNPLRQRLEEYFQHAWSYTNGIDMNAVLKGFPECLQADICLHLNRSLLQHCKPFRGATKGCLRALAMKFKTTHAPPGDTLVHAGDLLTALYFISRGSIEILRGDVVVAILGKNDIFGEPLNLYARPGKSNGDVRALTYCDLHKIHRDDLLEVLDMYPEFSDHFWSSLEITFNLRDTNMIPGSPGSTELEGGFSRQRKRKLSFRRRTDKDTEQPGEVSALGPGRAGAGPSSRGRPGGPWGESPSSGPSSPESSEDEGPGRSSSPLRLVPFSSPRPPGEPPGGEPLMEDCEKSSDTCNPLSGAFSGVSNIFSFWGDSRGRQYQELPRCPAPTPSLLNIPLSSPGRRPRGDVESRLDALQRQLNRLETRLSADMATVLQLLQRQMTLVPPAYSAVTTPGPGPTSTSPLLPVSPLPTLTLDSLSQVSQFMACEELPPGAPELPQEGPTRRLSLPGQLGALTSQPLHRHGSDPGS
#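 U2OS cells were transduced with wild-type KCNH2 virus (2.03 x 10^8 / mL) for 4 h at room temperature, then cultured overnight at 37 C. Thallium flux was read with FluxOr dye. Rate constants were normalized to DMSO controls.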
# TRPV1 agonist – activates the human vanilloid receptor TRPV1; Q8NER1; TRPV1-expressing cells, Fluo-8 calcium influx, agonist mode; activation, % at 8.33 µM; 320,000 tested, 0.19% active; AID 540275; in the data active means activation above about 80%; inconclusive means between about 30% and that limit; further: 0% is about no effect
#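 Fluo-8 calcium influx in TRPV1-expressing cells, kinetic read (ex 480/em 520 nm). Compound added and read 3 min for agonist activity, followed by capsaicin at EC20 final and 2 min further read for enhancement.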
# KCNH2 3.1 block – inhibitors of human KCNH2 3.1 potassium channel isoform | 340,000 tested, 0.95% active | AID 720553 | U2OS KCNH2 3.1, thallium flux FluxOr; hits give low values | activity change, % (tested at about 1.8 µM);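 active means maximum activity change below -70%; inconclusive means maximum activity change from -70% to -50%; inactive means maximum activity change above -50%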;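 further: thallium influx rate constant from kinetic fluorescence after stimulation buffer; on the % scale 0 is the no-effect control and ±100 the full control effect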
#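 Normalized rate constant (relative to positive and negative DMSO controls) derived from a 2 min kinetic fluorescence read after stimulation; U2OS cells expressing the 3.1 isoform via virus at 1.77 x 10^8 /mL.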
# TRPV1 potentiator – enhances activation of the human vanilloid receptor TRPV1; Q8NER1; 320,000 tested, 0.02% active; potentiation, % at 8.33 µM; TRPV1-expressing cells, Fluo-8 calcium influx, capsaicin EC20 potentiation; in the data active means potentiation above about 80%; inconclusive means between about 30% and that limit; further: 0% is about no effect
#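 Cells expressing TRPV1 were dye-loaded with Fluo-8 and read kinetically: 10 s baseline, 3 min after compound (agonist portion), then 2 min after EC20 capsaicin (allosteric enhancer portion). Calcium-bound dye fluorescence at 480/520 nm.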
# The depositor's hits bear a star; ? = inconclusive; · = not tested or not shown.
SMILES,KCNH2 WT inh,TRPV1 agonist,KCNH2 3.1 block,TRPV1 potentiator
Oc1ccc(N2CCN(c3ccnc4cc(Cl)ccc34)CC2)cc1,-2,0,-46,-14
Cc1cc(CN(C)C(=O)CC2C(=O)NCCN2Cc2c(F)cccc2Cl)n[nH]1 (stereo not drawn),-79*,4,-15,17
CCOC(=O)[C@H]1[C@H]2COc3ccc(C)cc3[C@@H]2N2C(=O)c3cc(Cl)ccc3NC(=O)[C@@]12C,6,82*,-16,25
O=C(c1ccc(Cl)cc1)N1CCC(O)(CSc2ccccc2)CC1,-7,2,11,6
Nn1c(SCC(=O)NC2CCCCC2)nnc1-c1ccccc1F,-11,0,9,-13
Cc1cc(NC(=O)CCN2C(=O)C3C4C=CC(C4)C3C2=O)c2ccccc2n1 (stereo not drawn),-133*,-1,-138*,-14
CCc1ccc(NC(=O)c2cc(C(C)C)on2)cc1,1,82*,-24,-17
O=C(CC1CC2CCC1C2)N1CCN(S(=O)(=O)c2ccc(C(F)(F)F)cc2)CC1 (stereo not drawn),28,·,?,·
COc1ccc(OCC(=O)Nc2ccc3c(c2)nc(CCN2CCCCC2)n3C)cc1,25,1,-72*,6
CCCCCC(=O)N1C[C@@H](O)[C@H](n2cc(-c3ccc(F)cc3)nn2)C[C@@H]1c1ccccc1,-14,·,-1,·
COc1cccc(C(=O)NCCCN2CCN(CCCNC(=O)c3cccc(OC)c3)CC2)c1,?,-3,-76*,1
COc1ccc(C(=O)CNc2cccc(F)c2)cc1,2,3,-91*,8
Cc1ccc(Nc2nc(N)nc(CN3CCN(Cc4ccc5c(c4)OCO5)CC3)n2)cc1Cl,-90*,0,-92*,-3
c1ccc(CCCNc2ncccn2)cc1,-10,0,-97*,-5
N=C1/C(=C\c2coc3ccccc3c2=O)C(=O)N=C2SC(c3ccncc3)=NN12,-3,91*,-19,-18
c1cncc(-c2nnc(C3CCCCC3)o2)c1,-2,-1,-80*,5
CN(C(=O)c1cccc(NC(=O)Cc2ccc(NC(=O)C3CCN(C(=O)c4ccccc4)CC3)cc2)c1)C1CCCC1,-2,·,6,·
Cc1ccc(NC(=O)CCN2CCN(C/C=C/c3ccccc3)CC2)cc1C,-39,1,-96*,3
Cc1ccc(OCC(=O)Nc2ccc3c(c2)nc(CCN2CCCCC2)n3C)cc1,27,-6,?,26
O=c1c2c3c(sc2ncn1/N=C/c1ccncc1)CCCC3,-25,12,-1,-8
OCCN1C2=NCCCN2c2ccccc21,-1,-3,-10,1
COc1cc(CN(C)C(C)C(=O)Nc2ccc([N+](=O)[O-])cc2Cl)ccc1OC(F)F (stereo not drawn),-95*,-4,?,-11
Cc1cc(NC(=O)CCCN2C(=O)c3cccnc3C2=O)ccc1Br,-14,1,-72*,2
COc1ccccc1OCC(=O)Nc1oc(-c2ccccc2)c(-c2ccccc2)c1C#N,3,7,4,18
CCOc1ccccc1-n1nnnc1SCC(=O)N(C)C1CCS(=O)(=O)C1 (stereo not drawn),4,·,3,·
SMILES,KCNH2 WT inh,TRPV1 agonist,KCNH2 3.1 block,TRPV1 potentiator
S=c1[nH]nc(-c2ccncc2)n1/N=C/c1ccccc1,2,-2,17,4
COc1ccc(C(=O)NNC(=O)c2cccs2)cc1S(=O)(=O)N1CCOCC1,-2,·,3,·
Nc1ccn([C@@H]2O[C@H](CNCC3=CCOc4ccc(O)cc43)[C@@H](O)[C@H]2O)c(=O)n1,-7,·,-29,·
O=C(OCc1cn([C@H]2C[C@H](c3ccc(Cl)cc3)N(C(=O)C3CCCCC3)C[C@@H]2O)nn1)c1ccccc1,-37,·,-82*,·
CCc1ccc(-c2cc3c(=O)n(CC(=O)NCCCN4CCC(Cc5ccccc5)CC4)nc(C)n3n2)cc1,-45,0,-91*,?
COc1ccc(NC(=O)/C=C/c2ccccc2)c([N+](=O)[O-])c1,-6,20,-13,-18
CN1c2ccccc2-c2ccccc2S1(=O)=O,-6,·,0,·
COCCN(Cc1ccccc1)C(=O)C1CCN(C(=O)Nc2ccccc2)CC1,-6,·,5,·
COc1ccc(CCN(C)Cc2ccc(OC)c(OCc3ccccc3)c2)cc1OC,16,3,?,2
CCC(CC)=NNc1cccc([N+](=O)[O-])c1,-1,1,15,-11
COc1ccccc1C1(O)CCN(CC(=O)Nc2nc(-c3ccccc3)cs2)CC1,7,1,-86*,7
CC(=O)Nc1ccc(Sc2ncccc2C(=O)Nc2ccc(OC(F)(F)F)cc2)cn1,1,-4,-86*,9
COc1ccc(CNC(=O)COC(=O)[C@@H]2CCCN2C(=O)c2cccs2)cc1,0,·,5,·
COc1ccc(C(=O)C2CCCN(C/C=C/c3ccccc3OC)C2)c(OC)c1 (stereo not drawn),29,8,-71*,-4
CCOC(=O)[C@H]1[C@H]2COc3ccc(C)cc3[C@@H]2N2C(=O)c3ccc(F)cc3NC(=O)[C@@]12C,2,85*,3,20
COc1ccc(NC(=O)N(C)C[C@H]2OCCCC[C@@H](C)Oc3ccc(NC(=O)c4ccccc4)cc3C(=O)N([C@H](C)CO)C[C@@H]2C)cc1,-20,·,-7,·
Cc1ccc(C(=O)N/C(=C\c2cn(C)c3ccccc23)C(=O)NCCCn2ccnc2)cc1,41,2,9,19
CCn1nc(C)c(CN2CCC(n3nccc3NC(=O)c3ccccc3OC)CC2)c1C,25,-5,-15,-23
CCCCOC(=O)Nc1ccc(C(C)C)cc1,-32,81*,-11,-1
CC(=O)N1c2cc3ccccc3cc2N(C(C)=O)c2cc3ccccc3cc21,16,·,-9,·
CCC(=O)N1CCN(c2ccc(NC(=S)NC(=O)c3ccc(OC)c([N+](=O)[O-])c3)cc2)CC1,-4,7,-91*,0
CCOc1cc(S(=O)(=O)N2CC=C(c3ccc(F)cc3)CC2)c(OCC)cc1-n1cnnn1,-102*,4,-82*,4
Cc1nn(CC(=O)NCCCN2CCN(Cc3ccccc3)CC2)c(=O)c2cc(-c3ccccc3)nn12,31,0,-49,6
c1nc(NCC2(N3CCOCC3)CCCCC2)c2ccsc2n1,7,4,-5,-12
Cc1ccc(NC(=O)CCN2CCC(Cc3ccccc3)CC2)cc1,11,5,-124*,-4
C[C@H](CO)N1C[C@H](C)[C@@H](CN(C)Cc2ccccc2C(=O)O)OCc2cnnn2CCCC1=O,-16,·,8,·
Cc1cnc2c3c(cc(Cl)c2c1)-c1ccccc1S(=O)(=O)N3,·,22,·,-6
COc1ccc(CNCC(O)(c2ccccc2)c2ccccc2)cc1,19,2,-5,3
Cc1c(C(=O)N2CCN(CC(=O)Nc3ccccc3Cl)CC2)oc2ccc(Br)cc12,-29,12,-73*,-28

# Assay outcomes (PubChem BioAssay)
